Shown is part of a subset that was picked to be rich in hits.
U2OS ROS induce – ROS inducers in U2OS cancer cells, primary screen, cell-based, H2DCF-DA fluorescence; U2OS ROS induction; ROS induction (% of piperlongumine), % at 10 µM; 2% of 46,000 active; AID 624156, 2012; in the data active = ROS induction above about 79%, passing the limit was not always enough
PD-1 reversal – activators reversing PD-1 mediated T-cell inhibition, primary screen, luminescence, primary human CD4 T cells, PD-L1 beads. 29,000 tested, under 10 active. CellTiter-Glo 96 h. activation, % (no concentration beside the values); call rule not given here
Large screens that a line does not name were inactive.

CCC1CCc2nc3sc(C(=O)Nc4ccccc4C(F)(F)F)c(N)c3cc2C1 (centres undefined)	none (no result: PD-1 reversal)
CCc1cccc(C)c1NC(=O)CSc1nnc(-c2ccncc2)n1-c1ccc(C)cc1	none
COc1ccccc1Nc1nc(N)nc(CSCCO)n1	U2OS ROS induce 123
O=C(O)c1ccccc1C(=O)NCC1CCCO1 (centres undefined)	none (no result: PD-1 reversal)
COCCOC(=O)N1C(=O)[C@@]2(c3cc(C#CC4(O)CCCCCC4)ccc31)[C@H](C(N)=O)[C@H]1C(=O)O[C@H](c3ccccc3)[C@H](c3ccccc3)N1[C@@H]2c1ccccc1OCCO	none (no result: PD-1 reversal)
O=C(N=NC=C1C=CN(O)C=C1)c1ccccn1	none (no result: PD-1 reversal)
CC(=O)O[C@H]1[C@H](Oc2ccccc2COC(=O)C2(O)C=CCCC2=O)O[C@H](COC(=O)C2(O)C=CCCC2=O)[C@@H](O)[C@@H]1O (some centres undefined)	U2OS ROS induce 89 (no result: PD-1 reversal)
Cc1ccc(C(=O)CSc2nc(C)nc3sc(C)c(C)c23)cc1	U2OS ROS induce 119
Cc1ccc(S[C@]2(C(=O)NC(C)C)CC(=O)N(C(C)C)[C@@H]2c2ccc(CO)cc2I)cc1	U2OS ROS induce 176 (no result: PD-1 reversal)
CCCc1c(C(=O)OCC)c(C(=O)OCC)c2c(-c3ccccc3)nc(N3CCOCC3)nn12	U2OS ROS induce 114
CCn1c(SCC(=O)Nc2ccc(C)c(C)c2)nnc1-c1ccncc1	none
Cc1cc(NC(=O)C2CCCCC2C(=O)O)ccc1NC(=O)c1ccccc1 (centres undefined)	U2OS ROS induce 126
Cc1c(NC(=O)CCN2C(=O)c3ccccc3C2=O)cccc1C(=O)O	none
C=CCNC(=O)[C@@H]1[C@H]2C(=O)O[C@H](c3ccccc3)[C@H](c3ccccc3)N2[C@H](c2ccccc2OCCO)[C@@]12C(=O)N(C(=O)OCCOC)c1ccc(C#CC3=CCCCC3)cc12	none (no result: PD-1 reversal)
C[C@@H]1CN([C@H](C)CO)C(=O)Cc2cc(NC(=O)Cc3cn(C)c4ccccc34)ccc2O[C@@H]1CN(C)Cc1ccc(-c2ccccc2)cc1	U2OS ROS induce 109
CC12CC(NC(=S)N1c1ccccc1)c1ccccc1O2 (centres undefined)	none (no result: PD-1 reversal)
C[C@@H]1CN([C@@H](C)CO)C(=O)c2cc(NC(=O)NC3CCCCC3)ccc2O[C@H]1CN(C)Cc1ccc(Oc2ccccc2)cc1	none
C[C@@H]1CCCCO[C@@H](CN(C)S(=O)(=O)c2ccc(F)cc2)[C@@H](C)CN([C@H](C)CO)C(=O)c2cc(NS(=O)(=O)c3ccc(F)cc3)ccc2O1	none
Cc1noc(C)c1NC(=O)Nc1ccc2c(c1)CC(=O)N([C@@H](C)CO)C[C@H](C)[C@H](CN(C)S(=O)(=O)c1cccs1)O2	none
CCOC(=O)c1cnc2c(ccc3ccccc32)c1NCCOC(=O)c1cccnc1	U2OS ROS induce 248 (no result: PD-1 reversal)
CC(C)COC(=O)C(C)Oc1ccc2c3c(c(=O)oc2c1)CCC3 (centres undefined)	U2OS ROS induce 122 (no result: PD-1 reversal)
C=CCNC(=O)[C@H]1[C@@H]2C(=O)O[C@@H](c3ccccc3)[C@@H](c3ccccc3)N2[C@@H](c2ccccc2OCCO)[C@]12C(=O)N(C(=O)OCCOC)c1ccc(C#CC3=CCCCC3)cc12	U2OS ROS induce 177 (no result: PD-1 reversal)
c1ccc(N=C(Nc2ccccc2)N2CCOCC2)cc1	none (no result: PD-1 reversal)
C[C@@H]1CN([C@@H](C)CO)C(=O)Cc2cc(NC(=O)NC3CCCCC3)ccc2O[C@@H]1CN(C)Cc1ccccc1	none
CC(C)(C)c1ccc(-c2nnc(-c3ccccc3NC(=O)/C=C\C(=O)O)o2)cc1	U2OS ROS induce 80 (no result: PD-1 reversal)
COc1cc2oc(-c3ccccc3)cc(=O)c2c(OC)c1OC	U2OS ROS induce 90
Cc1cccn2c(=O)c3cc(C(=O)NCC4CCCO4)c(=N)n(C4CCCCC4)c3nc12 (centres undefined)	U2OS ROS induce 96 (no result: PD-1 reversal)
NC(=O)CN1C(=O)CCSc2ccccc21	none (no result: PD-1 reversal)
C=CCNC(=O)[C@H]1[C@@H]2C(=O)O[C@@H](c3ccccc3)[C@@H](c3ccccc3)N2[C@@H](c2ccc(O)cc2)[C@]12C(=O)N(C(=O)OCCOC)c1ccc(C#CCC(C(=O)OC)C(=O)OC)cc12	none (no result: PD-1 reversal)
COc1cc2c(cc1O)C1(O)Cc3ccc4c(c3C1N(C)CC2)OCO4 (centres undefined)	none (no result: PD-1 reversal)
COc1ccccc1Nc1nc(N)nc(CSc2ncccn2)n1	none
Cc1ccc(C(=O)CSc2nc(C)nc3sc4c(c23)CCCC4)cc1	none
C=CCN(C(=O)CSc1nc2c(sc3ccccc32)c(=O)n1Cc1cccnc1)c1ccccc1	U2OS ROS induce 154 (no result: PD-1 reversal)
C/C(=C\CC[C@@H](C)[C@H]1CC(O)[C@@]2(C)C3CC[C@H]4C(C)(C)[C@@H](O[C@@H]5OC(CO)C(O)C(O)C5OC5OC(CO)C(O)C(O)C5O)CC[C@@]45C[C@@]35CC(O)[C@]12C)C(=O)O (some centres undefined)	none
C[C@@H]1CN([C@@H](C)CO)C(=O)Cc2cc(NS(=O)(=O)c3ccccc3)ccc2O[C@@H]1CN(C)S(=O)(=O)c1ccc(F)cc1	none
COc1ccc(OC)c(NC(=O)CSc2nc(-c3ccccc3)cs2)c1	none
C=C1C(=O)O[C@H]2C1CCC(=C)[C@@H]1C[C@H](OC(=O)C=C(C)C)C(=C)[C@@H]12 (some centres undefined)	none
COCCOC(=O)N1C(=O)[C@@]2(c3cc(C#CC4(O)CCCCCC4)ccc31)[C@H](C(=O)NC[C@H](O)c1ccccc1)[C@H]1C(=O)O[C@H](c3ccccc3)[C@H](c3ccccc3)N1[C@@H]2c1ccccc1OCCO	U2OS ROS induce 141 (no result: PD-1 reversal)
CC(CC(=O)NC1CCCCCC1)CC1=NS(=O)(=O)c2ccccc2N1 (centres undefined)	none (no result: PD-1 reversal)
Cc1ccccc1NS(=O)(=O)c1ccc2[nH]cc(C(=O)N3CCc4ccccc43)c(=O)c2c1	none (no result: PD-1 reversal)
COc1cc2c(cc1OC)CN(C(=O)[C@H]1[C@@H]3C(=O)O[C@@H](c4ccccc4)[C@@H](c4ccccc4)N3[C@@H](c3ccccc3OCCO)[C@]13C(=O)Nc1ccc(C#CC4=CCCCC4)cc13)CC2	U2OS ROS induce 87 (no result: PD-1 reversal)
CCCOC(=O)COc1ccc2c(=O)c(-c3ccccc3OC)coc2c1	U2OS ROS induce 236 (no result: PD-1 reversal)
Nc1cc(N)nc(SCC(=O)N2CCN(c3ccc(Cl)cc3)CC2)n1	U2OS ROS induce 86
COCCOC(=O)N1C(=O)[C@@]2(c3ccccc31)[C@H](c1ccc(O)cc1)N1[C@H](c3ccccc3)[C@H](c3ccccc3)OC(=O)[C@H]1[C@@H]2C(=O)NC[C@H](O)c1ccccc1	none (no result: PD-1 reversal)
CN(C)C(=O)/C(=C\c1ccccc1)NC(=O)c1ccccc1	none (no result: PD-1 reversal)
Cc1ccc(S(=O)(=O)Nc2ccc3c(c2)CC(=O)N([C@@H](C)CO)C[C@@H](C)[C@@H](CN(C)S(=O)(=O)c2cccs2)O3)cc1	none
COc1cccc(Nc2nc(C3(C)CC4(CC(C)OC4=O)C(=O)O3)cs2)c1 (centres undefined)	U2OS ROS induce 92
CCc1ccc(NC(=O)Cn2c(C(=O)OC)cc3oc4ccccc4c32)cc1	none (no result: PD-1 reversal)
CCSc1nc2sc3c(c2c(=O)n1CC)CCc1ccccc1-3	none (no result: PD-1 reversal)
C[C@@H]1CCCCO[C@H](CN(C)S(=O)(=O)c2ccccc2)[C@@H](C)CN([C@H](C)CO)C(=O)c2cc(NC(=O)c3ccccc3)ccc2O1	none
Cc1ccc(-c2nn(CCC(=O)O)cc2/C=C2\SC(N)=NC2=O)cc1	none (no result: PD-1 reversal)
O=C(Nc1nc2ccccc2s1)C1CC1	none (no result: PD-1 reversal)
CCN1CCN(c2c(Cl)cccc2NC(=O)c2ccc(-c3ccccc3[N+](=O)[O-])o2)CC1	U2OS ROS induce inconclusive
COc1cc(Cl)c(C(F)(F)F)cc1NC(=O)c1c(OC)cccc1OC	none
Cc1cccc(C)c1NC(=O)COc1ccc2cc(-c3ccccc3)c(=O)oc2c1	none
